Experimental data as given in PubChem BioAssay (NCI).
The panel holds about 83,000 compounds, 20% with a hit somewhere; the sample as a whole holds those more often.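 Treatment: one concentration, 48 hours, 96-well format. Scoring: percent growth, with anything below 10 considered active.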 Active and inactive are the calls of the source.

Legend:
Assay in all cases: NCI-60 one-dose screen, 48 h (100 = growth as untreated, 0 = no growth, -100 = all killed)
Settings in all cases: 10 µM unless noted
[1] = test system: OVCAR-5 ovarian
[2] = test system: OVCAR-4 ovarian
[3] = test system: SK-OV-3 ovarian
[4] = test system: OVCAR-3 ovarian
[5] = test system: HS 578T breast
[6] = test system: NCI/ADR-RES ovarian
[7] = test system: T-47D breast
[8] = test system: IGROV1 ovarian
[9] = test system: OVCAR-8 ovarian

Measured: growth

COC(=O)[C@]1(CCSC)N[C@H](c2cn(-c3ccccc3)nc2C)[C@@H]2C(=O)N(c3ccccc3)C(=O)[C@@H]21
inactive: [1] 104% | [2] 106% | [3] 95.2% | [4] 98.7% | [5] 93.7% | [6] 91% | [7] 108%

Cc1nn(-c2ccccc2)c(Cl)c1C(CC(=O)c1ccc(Cl)cc1)CC(=O)c1ccc(Cl)cc1
inactive: [1] 93.8% | [2] 97.8% | [3] 91.8% | [8] 101% | [4] 91.7% | [5] 97.3% | [6] 90.2% | [7] 85.8%

c1ccc2cc(C[n+]3ccn(CCCCCCCn4cc[n+](Cc5ccc6ccccc6c5)c4)c3)ccc2c1
inactive: [1] 48.2% | [2] 37.3% | [3] 36.1% | [8] 27.5% | [4] 44.4% | [5] 61.5% | [6] 99.7% | [7] 23.4%

Cc1nn(-c2ccc(Cl)cc2)c2nc3c(nc12)C(=O)c1ccccc1-3
inactive: [1] 90.8% | [2] 34.5% | [3] 32.7% | [8] 77.3% | [4] 62.8% | [5] 63.7% | [6] 62.9%

CCCCOc1ccc(C(C)(C)c2ccc(OCCCC)cc2)cc1
inactive: [1] 109% | [2] 108% | [3] 94.6% | [8] 103% | [4] 106% | [5] 105% | [6] 101% | [7] 90.2%

O=C(NCCCO)c1cc(Cl)ccc1O
inactive: [9] 17.8% | [1] 45% | [3] 40.6% | [8] 28.1% | [5] 19.3% | [6] 95.8% | [7] 30%
active: [4] -14.9%

CCOC(Cc1c(N)[nH]c(=S)[nH]c1=O)OCC
inactive: [9] 96.2% | [1] 93.9% | [3] 107% | [8] 104% | [4] 120% | [5] 120% | [6] 102% | [7] 99%

Cc1nn(-c2ccccc2)c2nc(Cl)c(/C=C/C(=O)c3ccccc3)c(-c3ccccc3)c12
inactive: [1] 103% | [2] 107% | [3] 102% | [8] 120% | [4] 116% | [5] 95.5% | [6] 105% | [7] 107%

O=C(NCCc1ccccc1)C1CCC(=O)N1Cc1ccc(Br)cc1 (configuration not stated)
inactive: [1] 94.4% | [2] 111% | [3] 101% | [8] 103% | [4] 116% | [5] 113% | [6] 107% | [7] 106%

Cc1c(C(N)=O)sc2c1c(=O)n(Cc1ccccc1)c1nnc(SCC(=O)Nc3ccc(Cl)cc3)n21
active: [2] -80.2% | [4] -3.77% | [5] 6.54% | [7] -23.9%
inactive: [1] 64.9% | [3] 24.8% | [8] 23.1% | [6] 82.2%

Cc1c(C(N)=O)sc2c1c(=O)n(Cc1ccccc1)c1nnc(S(=O)(=O)CC(=O)Nc3ccc(Cl)cc3)n21
active: [4] 5.69%
inactive: [1] 82.7% | [3] 18.7% | [8] 40% | [5] 17.8% | [6] 108% | [7] 21.8%

CC(C)(C)c1cc(O)c(O)c(C(C)(C)C)c1
inactive: [9] 39.8% | [1] 55.3% | [3] 67% | [8] 49.9% | [4] 20.9% | [5] 43.6% | [6] 51.9% | [7] 12.8%

c1ccc(-c2nn[nH]n2)c(-c2ccc(CN3CCN(c4nsc5ccccc45)CC3)cc2)c1
inactive: [1] 96.8% | [2] 85.6% | [3] 105% | [8] 113% | [4] 91.4% | [5] 105% | [6] 92% | [7] 68.7%

Cc1ccc(NC(=O)CSc2nnc3n(Cc4ccccc4)c(=O)c4c(C)c(C(N)=O)sc4n23)cc1
active: [2] -62.3% | [3] -7.67% | [4] 9.55% | [5] 6.99% | [7] -19.7%
inactive: [1] 75.8% | [8] 50.8% | [6] 92.8%

Oc1ccccc1/C=N\Nc1ccccc1
inactive: [9] 52% | [1] 55.5% | [3] 108% | [8] 57.3% | [4] 79.1% | [5] 80.8% | [6] 44.1% | [7] 44.5%

COC(=O)[C@]1(C(C)C)N[C@H](c2cn(-c3ccccc3)nc2-c2ccccc2)[C@@H]2C(=O)N(c3ccc(Cl)cc3)C(=O)[C@@H]21
inactive: [1] 101% | [2] 117% | [3] 92.7% | [8] 103% | [4] 89.1% | [5] 117% | [6] 90.3%

Cc1nn(-c2ccccc2)c2ncc3c(c12)C(=O)N(Cc1ccccc1)C3=O
inactive: [1] 63.6% | [3] 14.7% | [8] 14.7% | [4] 19.2% | [5] 22.7% | [6] 42.1% | [7] 43.4%
active: [2] -57.8%
